Source: PubChem BioAssay (National Center for Advancing Translational Sciences (NCATS))
Sampled rows, rich in hits. Any-hit rate of the full collection: about 1.1%.
LmPK inh = blocks Leishmania mexicana pyruvate kinase activity; Q27686; purified LmPK, Kinase-Glo ATP luminescence, 1 h; Potency, µM (top dose mostly 57.5 µM), inactives show top-dose activity change, negative = inhibition, actives largely listed as inhibitors; actives 0.37% (n = 290,000); AID 1721; note: potency is the fitted concentration of half-maximal effect; % is set by controls: 0 for no effect and ±100 for the full control effect
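Purified LmPK (0.1 nM) converted ADP (0.1 mM) to ATP with PEP (0.5 mM) in imidazole buffer pH 7.2 with KCl and MgCl2, 1 h at room temperature. ATP was read by Kinase-Glo luminescence; data normalized to uninhibited and no-enzyme controls.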
SARS PLpro yeast-1 = inhibitors of SARS-CoV papain-like protease in yeast | S. cerevisiae expressing SARS-CoV PLpro, growth rescue | Potency, µM (doses to about 32.9 µM), for inactives: top-dose activity, positive = growth rescue, actives largely listed as activators | actives 0.19% (n = 330,000) | AID 485353; calls by dose curve; note: potency is the fitted concentration of half-maximal effect; 0% is about no effect; nearly all actives have a fitted effect of over 55% in size
Giardia FBPA inh = blocks Giardia fructose-bisphosphate aldolase activity; A8B2U2; purified Giardia FBPA; Potency, µM (doses to about 59.6 µM), without a hit: at the highest dose activity, negative = inhibition, hits mostly inhibitors; actives 0.71% (n = 290,000); note: potency is the fitted concentration of half-maximal effect; % is set by controls: 0 for no effect and ±100 for the full control effect; nearly all actives have a fitted effect of over 55% in size
Target sequence (A8B2U2 whole entry, looked up): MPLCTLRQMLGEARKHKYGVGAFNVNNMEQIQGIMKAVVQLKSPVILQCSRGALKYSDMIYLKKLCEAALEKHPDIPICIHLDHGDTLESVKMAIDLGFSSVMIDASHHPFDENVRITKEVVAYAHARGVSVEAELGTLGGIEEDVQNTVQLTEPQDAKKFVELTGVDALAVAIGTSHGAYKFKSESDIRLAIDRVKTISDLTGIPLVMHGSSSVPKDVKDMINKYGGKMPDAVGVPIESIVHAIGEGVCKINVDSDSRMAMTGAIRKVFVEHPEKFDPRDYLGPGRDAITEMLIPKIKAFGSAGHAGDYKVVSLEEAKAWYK
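Giardia FBPA (40 nM reagent) was preincubated 10 min at RT with compound (up to 57.5 uM final), then substrate plus GAPDH/TPI/NAD/arsenate coupling system with diaphorase/resazurin was added; resorufin fluorescence (525/598 nm) was read after 20 min.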
TbPYK inhibitor = inhibitors of Trypanosoma brucei pyruvate kinase. Q57TT1. Potency, µM (highest dose often 76.8 µM), inactives show at the top dose activity, negative = inhibition, most hits filed as inhibitors. actives 0.12% (n = 410,000). TbPYK enzyme, Kinase-Glo Plus ATP luminescence, 45 min; note: potency is the fitted concentration of half-maximal effect; % is set by controls: 0 for no effect and ±100 for the full control effect; nearly all actives have a fitted effect of over 50% in size
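Luminescent Kinase-Glo Plus end-point after 45 min room-temperature reaction of T. brucei pyruvate kinase started with 130 uM ADP (final). Buffer TEA 50 mM pH 7.2 with KCl, MgCl2, BSA, Tween-20; titration-based qHTS with fitted concentration-effect curves.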
RE007 growth inh = less growth of the S. pombe RE007 Vpr strain; S. pombe RE007 Vpr strain, BacTiter-Glo ATP luminescence, 24 h; Potency, µM (highest dose often 92.2 µM), for inactives: at the highest dose activity change, negative = less growth, hits mostly inhibitors; AID 651644; actives 0.21% (n = 360,000); active = well fitted falling curve with a large enough effect; inconclusive = small, poorly fitted or top-dose-only effect; inactive = no such curve, though single readings can be large or run the other way; note: potency is the fitted concentration of half-maximal effect; % is set by controls: 0 for no effect and ±100 for the full control effect; nearly all actives have a fitted effect of over 50% in size
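Fission yeast RE007 carrying one integrated HIV-1 vpr copy, seeded at OD 0.01 in PMG+AL medium with 23 nL pinned compound. Grown 24 h at 30 degrees; viability read by BacTiter-Glo luminescence after 5 min.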
SARS PLpro yeast-2 = Validates SARS-CoV PLpro inhibitor hits in yeast; shares compounds with SARS PLpro yeast-1; calls only; actives 19% (n = 1,000); yeast expressing SARS-CoV PLpro, growth phenotype rescue; call rule not given here
Starred values were filed as active, the others as inactive; i = inactive; ? = inconclusive; nt = no result shown; + = active, no number; [ ] = remark or other dose. Unless noted, calls come from the whole dose curve; as a rule, active = well fitted curve in the direction sought with a large enough effect; inconclusive = small, poorly fitted or top-dose-only effect, or another doubt; inactive = no such curve, though single readings can be large; an effect the other way counts as inactive or inconclusive.

SMILES | LmPK inh | SARS PLpro yeast-1 | Giardia FBPA inh | TbPYK inhibitor | RE007 growth inh | SARS PLpro yeast-2
Cc1cc(=O)[nH]c(N/N=C/c2c(O)n(-c3ccccc3)c(=O)c3ccccc23)n1 | -4% | ? | -29% | 6% | nt | i
Cc1onc(-c2ccccc2)c1C(=O)N[C@@H]1C(=O)N2[C@@H](C(=O)O)C(C)(C)S[C@@H]12 | nt | nt | nt | -10% | nt | nt
CCOC(=O)c1ccccc1NC(=O)c1sc2ncn(Cc3cccc(F)c3)c(=O)c2c1C | nt | nt | nt | -8% | nt | nt
C=CCn1c(O)c(N=NC(=S)Nc2cccc(C)c2)c2ccccc21 | 3% | ? | -21% | 1% | 4% | +
CCOC(=O)c1ccc(-n2c(O)c(/C=N/NC(=O)C3COc4ccccc4O3)c3ccccc3c2=O)cc1 (stereo unspecified) | 0% | 4.5µM* | ? | 4% | 3% | i
S=C(NNc1ccc2ccccc2c1)NC1CCCCC1 | 0% | nt | -12% | -1% | -11% | ?
COc1ccc(C(=O)Oc2ccc(C(c3c(C)[nH][nH]c3=O)c3c(C)[nH][nH]c3=O)cc2OC)cc1 | nt | nt | nt | -6% | nt | nt
O=C(N/N=C/c1ccc(Cl)cc1Cl)c1ccc(-n2cnnn2)cc1 | nt | 3% | nt | -1% | 2% | nt
COc1cccc(C(c2sc3nc(-c4ccco4)nn3c2O)N2CCCC2)c1 (stereo unspecified) | nt | nt | nt | -12% | nt | nt
Cc1ccc(-n2c(=O)c3ccc(C(=O)NCc4ccco4)cc3n(Cc3ccc(Cl)cc3)c2=O)cc1 | nt | nt | nt | 4% | nt | nt
O=C(Nc1ccc2ncccc2c1)c1ccccc1 | -4% | 1% | 0% | -25% | -13% | nt
Cc1csc(N/N=C/c2ccc(O)c([N+](=O)[O-])c2)n1 | ? | 10µM* | ? | -17% | 9% | +
O=C(Cc1ccccc1[N+](=O)[O-])NCc1ccc(Cl)cc1Cl | -3% | ? | 0% | 2% | 30% | i
NC(CSCSCC(N)C(=O)O)C(=O)O (stereo unspecified) | nt | nt | 1% | nt | nt | nt
Cc1[nH]c(=S)sc1Cc1ccc(F)cc1 | -14% | 10µM* | 6% | -31% | 12% | i
CCN1CCc2c(sc(NC(=O)Nc3ccc(Cl)c(Cl)c3)c2C(N)=O)C1 | -1% | ? | -11% | -13% | 0% | i
CCOC(=O)c1oc2ccccc2c1CN1CCN(C(=O)c2ccccc2)CC1 | -4% | 3.5µM* | 4% | -6% | -3% | i
COC(=O)CCC(=O)OC1(C)C(=O)C2=CN(Cc3ccc4c(c3)OCO4)C(c3ccc(OC)cc3)=CC2=C(Br)C1=O (stereo unspecified) | -8%[11.5 µM] | nt | -19%[12.9 µM] | 2% | 3% | nt
CCOC(=O)Cc1csc(NC(=S)NC(=O)c2ccccc2)n1 | 0% | -8% | ? | 5% | -9% | nt
COc1cc(OC)cc(-c2nc3ccccc3c(=O)o2)c1 | 3% | 3% | 0% | -6% | 2% | nt
COc1ccc2c(c1)cc(CNc1ccc(OC)c(OC)c1)c(=O)n2CC(=O)Nc1ccc(F)cc1 | nt | nt | nt | -11% | nt | nt
O=C(Nc1ccc(Cl)cn1)Nc1ccccc1F | -4% | 15% | 3% | -5% | -6% | nt
CCOC(=O)/C=C1/N(C)c2ccccc2C1(C)C | -2% | -5% | -5% | 0% | -4% | nt
Cc1cccc2cc(COC(=O)c3cccs3)c(=O)[nH]c12 | 0% | 3.2µM* | 1% | -7% | 4% | i
C/C(=C\C(=O)c1ccc(C)o1)Nc1ccc2c(c1)OCO2 | -2% | ? | ? | -3% | -23% | i
SMILES | LmPK inh | SARS PLpro yeast-1 | Giardia FBPA inh | TbPYK inhibitor | RE007 growth inh | SARS PLpro yeast-2
Cc1nnc2n(-c3ccccc3)c(=O)c3c4c(sc3n12)COC(C)(C)C4 | 1% | ? | 7% | 2% | 8% | i
Cc1ccc(C(=O)N/N=C/C=C/c2ccccc2)cc1 | -1% | -1% | 8% | 6% | 0% | nt
CC(C(=O)c1ccccc1)N1C(=O)c2ccccc2C1=O (stereo unspecified) | 1% | ? | -2% | -1% | 9% | i
O=S1(=O)N=C(N/N=C/c2ccccn2)c2ccccc21 | -6% | 22µM* | ? | -6% | -1% | +
CCc1nnc(NC(=O)c2ccc(S(=O)(=O)N3CCCc4ccccc43)cc2)o1 | 7% | 20µM* | ? | -6% | -9% | i
CCNC(=S)Nc1ccc(Cl)cc1 | -1% | 25% | 0% | 2% | 8% | nt
CCC(C(=O)NCc1ccccc1)n1ncn2c(cc3occc32)c1=O (stereo unspecified) | nt | nt | nt | -3% | nt | nt
CCC(=O)Nc1cc(C(F)(F)F)ccc1N1CCOCC1 | -1% | 0% | 6% | 4% | 21% | nt
C(=N\Nc1nncc2ccccc12)/c1ccccn1 | ? | 13µM* | -17% | -15% | ? | i
COC(=O)c1c(NC(=O)CSc2nc3ccccc3c(=O)n2Cc2ccco2)sc(C)c1C | 1% | ? | 5% | 0% | 46% | +
CCc1ccc(NC(=O)CSc2nc3ccccc3nc2Cc2ccccc2OC)cc1 | nt | nt | nt | -17% | nt | nt
OC[C@H]1OC(O)[C@@H](O)[C@@H](O)[C@H]1O (stereo partly specified) | nt | nt | -5% | nt | nt | nt
CCCc1ccc(/C=C2\C(=O)c3ccccc3C(O)=C2C(=O)OCC)cc1 | ? | -28% | ? | nt | nt | nt
O=C(NC(=S)Nc1ccccn1)c1ccco1 | -29% | 3.2µM* | ? | -11% | -2% | i
Cn1c(=O)c(Cc2ccccc2)c(O)c2ccccc21 | 8% | 10µM* | -10% | -3% | -4% | ?
Cc1ncc2c(c1O)COP(=O)(O)OC2 | nt | nt | 5% | nt | nt | nt
Nc1nc2c(s1)CCc1ccccc1-2 | -2% | -11% | -20% | ? | -12% | nt
Cc1ccc(Cl)cc1N1CCN(CCCNC(=O)c2nnc(Cc3cccc(Cl)c3)o2)CC1 | nt | nt | nt | 7% | nt | nt
